The source of these data is publication PMC13494018.

B1: Pdl1_binder_AF2_30 (protein)
chain: MSKRDELLTKALEYLQKATKLVYEHDPETAREIAHHFSKAVADPEKAEEELEKALELAEKAAAEMERGEELRELMEKAKEYVLEYVKL
B2: Pdl1_binder_AF2_37 (protein)
chain: SETTLKETAKLIEVMAKDRGEFVKIEAKGDKIVLYTKTEEGAKKINKEGSKLAKSVGVEFEAKVA
B3: Pdl1_binder_AF2_66 (protein)
chain: REQIYEQFLELAKAEAREFPGVVDVSREGDTLIVTTKTEEAAKEFEKRLQPIADSVGVKLETKVA
B4: Pdl1_binder_AF2_76 (protein)
chain: MYEVVIEGEKSVAEFIKLIAEQLGAEAEVEGDKAVIRTERREDAERLAEAAKRFGAEAEVRE
B5: design_391_ca6baf5d-2451-47ba-bffc-fc886679966a_206_dldesign_0_cycle1_af2pred (protein)
chain: DWQAVALQAAEAAAQAAKEDPENAALFNEAAHLLLLAVARPETALELTEKALKLAEKAAKTGSELAKKAYELTKEALELLKAA
B6: Pdl1_binder_AF2_51 (protein)
chain: MEVIYADTKEEATMKVMEALSRGVAREDILVYLKDAKDAEKLAKVWGVTAKLA
B7: Pdl1_binder_AF2_79 (protein)
chain: KREEALRKAAEAAVKAMEMAKKASDEAKVEIMEHFSRAMRAIKEGDFEEAIRHLRKAAEVAEEKVGKEVGEFIREAAREVERIA
B8: Pdl1_binder_AF2_73 (protein)
chain: DEARDEAITELMLVASRALKAGPALAEAVELLLEAIHLAVEGRLEEAAELAERAAELAREAGDEEVAEEAERAAELARRAAEEEE
B9: Pdl1_binder_AF2_18 (protein)
chain: DEETRREIAEHLLRVAKKDQGLVDAEIEGDKVRVKAKTEEQYEKGKIAAEAAAAIVGGEAEAEIV
B10: Pdl1_binder_AF2_49 (protein)
chain: SKKVRFQAYQASAEVIAKEVGGYVVSTGPDKVVIAAPTEEAAEKARKALDELGKAFGFGYEVFVA
B11: Pdl1_binder_AF2_86 (protein)
chain: MRLTIGIAETEEEAEELARRFREEGVEDFVVVTDLEEAVAIAREAGVPTTILAPKGFDTKALLKAAMELNEAGIPTSVQHIP
B12: Pdl1_binder_AF2_7 (protein)
chain: DKESAAKKAIQLLEIARERVVADPAAAKAFKEAAKLVEVMLKDAGADEEKAEKVEEKAEKAADAYAAGDKETADKYYEEAVELVKEAA
B13: Pdl1_binder_AF2_72 (protein)
chain: DEMDKLKVEAMKYGSKAIKIASEKDEELAERAAEALSLAMTDPEKGAKELRKIAEELEEKGLPEAAEYLRKAADYFERYAKLLKE
B14: Pdl1_binder_AF2_87 (protein)
chain: ERREELEAIAKATESLAELLELGEKDPEVRKAALRAAQIVAERLAERAEELGAEEAAELLRKAAEDPENALRYVREAAEKLRAEAEAL
B15: Pdl1_binder_AF2_95 (protein)
chain: LEEERREFEEVLERLLEVAEEDPEVRERAEEMVRRAREVAEREGVAAGAAEAAVGALRIASEASEEVRKRYLELASELQAIGQRVVRA
B16: design_391_ca6baf5d-2451-47ba-bffc-fc886679966a_294_dldesign_0_cycle1_af2pred (protein)
chain: AAEEAAEKAVEEAEKALEKAKAHLAKYPDSLAAKAAVALAKTMLAAAKEVAEEGNLEELERTLESVRKATEEMDKLLAADEAAAA
B17: Pdl1_binder_AF2_12 (protein)
chain: MHRTVTVKNEAEAIAAVIEAYHSGEKLTIVTDSEEIAKKAERLNKQLGGNATFEV
B18: Pdl1_binder_AF2_61 (protein)
chain: MYVVVAKGTEQQAKLFALIARDRGHEAEVEGDTAVVKTDDLEEAEKLAELARELGMEAEVIE
B19: design_391_ca6baf5d-2451-47ba-bffc-fc886679966a_158_dldesign_0_cycle1_af2pred (protein)
chain: AEEKRKKAQELYEKAIAEAKELAKKGDIGALLKVTMDAAKEILELDPSLEPLAEALRKQGTALAQEAIAAAIAAAA
B20: Pdl1_binder_AF2_8 (protein)
chain: YKLVVEAPNEKIAEQIKEIAESIGAKAEIEGMKVVIEADDKQTIEFIKLYAEEKGAKVLEIT
B21: Pdl1_binder_AF2_33 (protein)
chain: MEEAKRVAEQMALMMRAAGEEASVEVEGDKITIYYKGDDESLWEVAESVAEKIEEKYGVEVEVVR
B22: Pdl1_binder_AF2_6 (protein)
chain: SDELRVEAVQVAQEASVAIARAERAVAEGDAEEIRRAAEELERAARRAEEQAERLEEAGDKGMAEFLRRVVERAREAAARARRAAEEL
B23: Pdl1_binder_AF2_85 (protein)
chain: EARELVKEAVEKFEKAAEEALKDFEKAEKLAKEALEKLYEAAKLDPSLRPVYQEAALHLVKALAHDDDPEKASEELKKAAEVAKKELE
B24: Pdl1_binder_AF2_5 (protein)
chain: EEDLEKLVELARKALEHIKRAAEYSKEDESKMAEELAKAVALASEISKIDVEVAKLVLKAVNAVMKGDRLEEGVKLAEEALKRAEEKK
B25: Pdl1_binder_AF2_22 (protein)
chain: YRIAIFFPSREKAEEWAAEARAAGRLVRYLTNLMVVEVDSEEEARAVAAEAEALGAATVFLD
B26: Pdl1_binder_AF2_43 (protein)
chain: SAIEKTKEKIRQLFESAGVEVEDIEVEGDTITVHVKEDTEAARQAALLANVYAEDKVGLKVVLEA
B27: Pdl1_binder_AF2_35 (protein)
chain: SLKEKAEKHIEEAEKLAKKVGELADKEKAEKAIELLKKGTPESIVEAIALLDQLAKEEKENKEEVRKLASEAIVAAMKAAALLDAAEE
B28: design_391_ca6baf5d-2451-47ba-bffc-fc886679966a_164_dldesign_0_cycle1_af2pred (protein)
chain: AGKVGELAAETLKVAAEARRVAAELPEIREEVTARTSRLVAEAFRAALSGTDEDTAKRALEELKRLLEEARELLEEA
B29: design_391_ca6baf5d-2451-47ba-bffc-fc886679966a_219_dldesign_0_cycle1_af2pred (protein)
chain: AEAERRREEVIREAREAAERLREAGREASPELRALAEATAQTVLLLVEGGEANSPELGLRVAERALELARRTLEEVRAG
B30: Pdl1_binder_AF2_52 (protein)
chain: IKEKIEELEKKAEEEVEEAKKLDKEEANKKLNKLSTEIYIEAIQVNDEEFRKKAVEILTKIAKESKELGLEEAEKAASSFAEELKEKL
B31: Pdl1_binder_AF2_2 (protein)
chain: SIEEMVEEMEKLLEEAAKIVPEIKELLEKAKEIAKKAIEIAKKKGNGEAVAKIFRDMAEMTLRAAKFDKKGAENAALLMIKRAEDIAE
B32: design_391_ca6baf5d-2451-47ba-bffc-fc886679966a_175_dldesign_0_cycle1_af2pred (protein)
chain: DEKLKKAEELAKQAAKATLTPTGKAEFDKLANEAMKLVSQLFKEDPAKGQKAAKALSEAIDQAKANAALAAAAA
B33: Pdl1_binder_AF2_91 (protein)
chain: DEKFKKIKKMAKVFSESTGKEIEVEKKGDEFIITAKDADEATYQAAKLLKARAEDLGVKARFKEA
B34: Pdl1_binder_AF2_93 (protein)
chain: REEKIEKVREAAEEAKKAGAIEDYEIEGDEVKFYRKDWKPESLLIVMKAAQVAALEGFKPTIVKS
B35: Pdl1_binder_AF2_64 (protein)
chain: EEEEKKEKANLLRVEAAQKLSLVAEALPEVREKALEAIRKIFDKETIEEGVELAREIAERVAAEGTEEQARLAREAVEKAEEALKLEK
B36: Pdl1_binder_AF2_92 (protein)
chain: PKVVVEADTEEEAEKMAKKFREMGAEAEIEGKTVVATSDSEELIKLIAVIARDRGLKAEVIP
B37: Pdl1_binder_AF2_13 (protein)
chain: MYVLVAKADENEARFLKLMAEKLGVKAEVEGDIVTFVSDDKEAIEIIRRFLEKEGRVISFEE
B38: Pdl1_binder_AF2_3 (protein)
chain: MEKAEERKKWLLEKLKELGVEVKEISLDGHVVITGAKSEEALKGAESLVKMFGLFLGVEAKVEVV
B39: Pdl1_binder_AF2_45 (protein)
chain: MIVHIETPTRDLQLFLKLYAEEKGFKVVEAGETSLVIESDLPREKVEKFIRIAEAMGAKVEVEE
B40: Pdl1_binder_AF2_65 (protein)
chain: ETVRVDATTKETALALMEMGEKAGLKVVIGLTSKEDAEEVAEIAKKKGKFEVFHI

The target of one test is control:Baker_PD-L1, Q9NZQ7.
Sequence of control:Baker_PD-L1, Q9NZQ7 (Q9NZQ7 whole entry): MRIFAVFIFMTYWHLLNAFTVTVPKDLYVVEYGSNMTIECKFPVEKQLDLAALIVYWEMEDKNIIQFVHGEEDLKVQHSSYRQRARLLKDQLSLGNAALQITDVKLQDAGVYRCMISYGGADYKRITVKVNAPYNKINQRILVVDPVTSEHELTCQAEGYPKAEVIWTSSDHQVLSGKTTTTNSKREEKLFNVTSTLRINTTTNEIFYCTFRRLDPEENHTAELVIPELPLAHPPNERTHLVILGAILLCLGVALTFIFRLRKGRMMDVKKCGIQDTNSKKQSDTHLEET
Turning to B1, the “binding in a display sort” value was “not found (inactive)”.

As for B2, the “binding in a display sort” value was “not found (inactive)”.

As to B3, the “binding in a display sort” value was “not found (inactive)”.

In the case of B4, the “binding in a display sort” value is “binds (active)”.

For the molecule B6, the “binding in a display sort” value was “not found (inactive)”.

As for B7, the “binding in a display sort” value is “not found (inactive)”.

On to B8, for which the “binding in a display sort” value was “not found (inactive)”.

As to B9, the “binding in a display sort” value is “not found (inactive)”.

For B10, the “binding in a display sort” value was “not found (inactive)”.

With B11, the “binding in a display sort” value was “not found (inactive)”.

As to B12, the “binding in a display sort” value was “not found (inactive)”.

In the case of B13, the “binding in a display sort” value was “not found (inactive)”.

As for B14, the “binding in a display sort” value is “not found (inactive)”.

On to B15, for which the “binding in a display sort” value was “not found (inactive)”.

Regarding B17, the “binding in a display sort” value is “not found (inactive)”.

For B18, the “binding in a display sort” value is “not found (inactive)”.

For B20, the “binding in a display sort” value was “binds (active)”.

For the molecule B21, the “binding in a display sort” value is “not found (inactive)”.

On to B22, for which the “binding in a display sort” value is “not found (inactive)”.

Turning to B23, the “binding in a display sort” value is “not found (inactive)”.

Regarding B24, the “binding in a display sort” value is “binds (active)”.

Turning to B25, the “binding in a display sort” value was “not found (inactive)”.

For B26, the “binding in a display sort” value is “not found (inactive)”.

B27: the “binding in a display sort” value was “not found (inactive)”.

For the molecule B30, the “binding in a display sort” value is “not found (inactive)”.

Regarding B31, the “binding in a display sort” value was “not found (inactive)”.

For the molecule B33, the “binding in a display sort” value was “not found (inactive)”.

On to B34, for which the “binding in a display sort” value was “not found (inactive)”.

B35: the “binding in a display sort” value was “not found (inactive)”.

With B36, the “binding in a display sort” value is “not found (inactive)”.

Consider B37, for which the “binding in a display sort” value is “not found (inactive)”.

With B38, the “binding in a display sort” value is “not found (inactive)”.

For the molecule B39, the “binding in a display sort” value is “binds (active)”.

As to B40, the “binding in a display sort” value was “not found (inactive)”.

Another test deals with CD276, Q5ZPR3.
Sequence of CD276, Q5ZPR3 (Q5ZPR3 whole entry): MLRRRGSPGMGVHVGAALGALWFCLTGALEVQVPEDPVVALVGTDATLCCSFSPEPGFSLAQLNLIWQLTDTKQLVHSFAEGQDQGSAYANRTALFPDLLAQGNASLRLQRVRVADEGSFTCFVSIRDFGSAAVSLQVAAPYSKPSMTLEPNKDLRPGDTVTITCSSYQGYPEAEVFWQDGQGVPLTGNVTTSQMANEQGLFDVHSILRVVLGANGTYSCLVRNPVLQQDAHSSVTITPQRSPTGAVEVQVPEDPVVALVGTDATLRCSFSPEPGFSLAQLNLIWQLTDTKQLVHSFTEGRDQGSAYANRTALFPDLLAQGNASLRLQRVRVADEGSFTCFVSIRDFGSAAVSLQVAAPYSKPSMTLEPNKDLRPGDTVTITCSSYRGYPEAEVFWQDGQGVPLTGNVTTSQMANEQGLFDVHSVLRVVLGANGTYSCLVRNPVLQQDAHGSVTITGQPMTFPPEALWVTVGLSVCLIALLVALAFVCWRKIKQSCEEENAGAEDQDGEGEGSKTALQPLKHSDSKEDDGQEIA
As for B5, the “binding in a display sort” value is “not found (inactive)”.

Consider B16, for which the “binding in a display sort” value was “not found (inactive)”.

On to B19, for which the “binding in a display sort” value was “not found (inactive)”.

B28: the “binding in a display sort” value was “not found (inactive)”.

As for B29, the “binding in a display sort” value is “not found (inactive)”.

Consider B32, for which the “binding in a display sort” value is “not found (inactive)”.
